From PubChem
Most compounds without a hit are left out; they make up all but 11% or so of the library.
Pf growth 96h – P. falciparum growth inhibition at 96 hour, primary screen for plastid delayed-death inhibitors. P. falciparum luciferase reporter growth, 96 h. Potency, µM (doses to about 28.7 µM), for the others: at the top dose activity change, negative = inhibition, actives largely listed as inhibitors. 6.9% of 320,000 active; further: on the % scale 0 is the no-effect control and ±100 the full control effect
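P. falciparum expressing integrated firefly luciferase grown in erythrocytes (2% hematocrit, 0.05% parasitemia final) with compounds for 96 hours at 37 C, 5% CO2. Growth inhibition read as loss of luminescence after adding luciferase detection reagent.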
NS1 function inh – blocks influenza NS1 protein function. AID 2326. Potency, µM (titrated, usually from 46.1 µM), without a hit: at the highest dose activity, positive = more growth. 0.4% of 270,000 active; calls by dose curve; further: actives are rising curves; nearly all actives have a fitted effect of over 50% in size
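A cell-based growth assay was used: compounds that relieve NS1-induced slow growth of budding yeast raise OD600. Assay medium was yeast nitrogen base with ammonium sulphate and -URA supplement, pH 6.0, with 2% galactose.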
Pf growth 48h – inhibits P. falciparum growth in the first generation, 48 h; P. falciparum luciferase growth in erythrocytes, 48 h; Potency, µM (highest dose often 28.7 µM), for the others: top-dose activity change, negative = inhibition, most hits filed as inhibitors; 5.9% of 310,000 active; further: on the % scale 0 is the no-effect control and ±100 the full control effect
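First compound was added to culture medium, then infected red cells at 0.1% parasitemia and 2% hematocrit (final). After incubation at 37 C under 5% CO2, luciferase detection reagent was dispensed and light output recorded.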
Sm TGR inh – inhibitors of Schistosoma mansoni thioredoxin glutathione reductase; Q962Y6; AID 485364; 3% of 360,000 active; purified TGR, DTNB reduction, TNB absorbance 405 nm; Potency, µM (doses to about 114 µM), inactives show top-dose activity change, negative = inhibition, most hits filed as inhibitors; further: on the % scale 0 is the no-effect control and ±100 the full control effect; nearly all actives have a fitted effect of over 60% in size
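First, TGR (20 nM dispensed) and NADPH were mixed with compound. Second, a 15 min room-temperature incubation followed. Third, further NADPH and then DTNB were added to start the reaction. Finally, TNB absorbance was monitored kinetically.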
AMA1 RON2 block – disrupts binding of P. falciparum AMA1 to RON2; AlphaScreen AMA1-biotinylated RON2 peptide binding; Potency, µM (doses to about 58.2 µM), for the others: at the highest dose activity change, negative = inhibition, actives largely listed as inhibitors; 0.2% of 360,000 active; AID 720542;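 further: 0% = vehicle wells and -100% = peptide control; nearly all actives have a fitted effect of over 45% in size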
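AMA1 (3D7) with his tag at 25 nM final met compounds first, then biotinylated RON2 peptide at 25 nM; detection used donor plus acceptor beads, 10 µg/mL apiece, read by AlphaScreen after 30 min at room temperature.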
* marks the source's active call; other numbers are inactive results; ? = inconclusive; . = no result shown. Unless noted, the call rests on the fitted dose curve; in most records, active means well fitted curve in the direction sought with a large enough effect; inconclusive means small, poorly fitted or top-dose-only effect, or another doubt; inactive means no such curve, though single readings can be large; an effect the other way counts as inactive or inconclusive. Potency means the concentration at half of the fitted maximal effect.

SMILES	Pf growth 96h	NS1 function inh	Pf growth 48h	Sm TGR inh	AMA1 RON2 block
CC1=C(C)C(OCCBr)N(c2cc(O)c(Cl)cc2F)C1=O (centres undefined)	78%	12%	11%	28µM*	-5%
CC(C)c1nc2oc3c(NCC4CCCO4)ncnc3c2c2c1CCC2 (centres undefined)	2.9µM*	-53%	1.9µM*	-8%	-4%
O=C(c1ccc(Cl)cc1)C1CCCN(Cc2cccc3cccnc23)C1 (centres undefined)	-5%	2%	9.3µM*	8%	-5%
O=C(NCc1ccccn1)C1CCN(S(=O)(=O)c2ccccc2)CC1	12%	8%	11%	27%	9%
COc1ccc(C(=O)Nc2nc3c(s2)Cc2cc(OC)ccc2-3)cc1	?	6%	5.9µM*	-2%	-23%
NC(=O)N/N=C/c1ccccc1OC(=O)c1ccccc1Br	18%	-6%	15%	.	12%
Cc1ccc(NC(=O)c2ccc3oc(=O)c(S(=O)(=O)c4ccccc4)cc3c2)cc1C	.	.	.	-1%	.
C/C(=N/NC(=O)c1ccc(C)nc1)c1ccc2c(c1)CCCC2	-11%	.	-4%	6%	37%
Cc1ccccc1/C(N)=N/OC(=O)N1c2ccccc2Sc2ccccc21	10µM*	-43%	?	0%	-20%
CN(c1cc2c(c3c1ccn3C)C1CCC2C1)C1CCCCC1 (centres undefined)	.	.	.	.	16µM*
COc1ccc(CC2(C)OC(c3ccc([N+](=O)[O-])cc3)=NN2C(C)=O)cc1 (centres undefined)	9.3µM*	-33%	9.3µM*	5%	?
CNS(=O)(=O)c1cn(CC(=O)Nc2ccc(OC)c(Cl)c2)cc1S(=O)(=O)NC	.	.	.	-3%	.
COc1ccccc1CN(CC(=O)NCc1ccco1)C(=O)CNS(=O)(=O)c1ccccc1	.	-6%	-16%	50µM*	2%
COc1ccc(OC)c(C(c2nnnn2Cc2ccccc2)N2CCN(C)CC2)c1 (centres undefined)	3%	-4%	-11%	-51%	6%
c1ccc2c[n+](CCCCCCCCCC[n+]3ccc4ccccc4c3)ccc2c1	.	.	.	.	-9%
COC(=O)C1=C(c2ccc(F)cc2OCc2ccccc2)C[C@@H]2CC[C@H]1N2C(=O)NCCOc1ccccc1Cl	?	.	2.6µM*	-15%	-2%
Cc1cc(C(=O)CCC(=O)Nc2ccc(C(N)=O)cc2)c(C)s1	.	.	.	.	3%
Cc1ccc(NC(=O)c2sc3nc(CCl)[nH]c(=O)c3c2C)c(C)c1	?	.	?	20µM*	11%
O=C(Nc1cc(C(F)(F)F)cc(C(F)(F)F)c1)Nc1cnn(-c2ccc([N+](=O)[O-])cc2)c1C(F)(F)F	?	1%	1.9µM*	-2%	-7%
CCOc1ccccc1-n1c(SCC(=O)NC)nnc1-c1ccco1	8%	0%	-2%	?	-5%
CCOc1ccc(Nc2nc(N)nc(CSC(=S)N3CCN(c4ccccc4)CC3)n2)cc1	13µM*	8%	12µM*	0%	-22%
CC1=CC(C)(C)N2C(=O)C(=O)c3cc(OC(=O)c4ccco4)cc1c32	92%	-36%	-12%	.	?
COc1ccc(-c2c([C@H]3[C@@H]4C=CCC[C@@]4(C)C(=O)N3Cc3ccccc3)ccc3ccccc23)cc1OC	5.2µM*	2%	5.2µM*	-24%	-26%
CC(C)c1ccc(NC(=O)CC2NCCNC2=O)cc1 (centres undefined)	.	.	.	9%	.
Cc1ccc(-c2nc(=S)c3c(n2CC2CCCO2)CC(C)(C)OC3)cc1 (centres undefined)	?	4%	.	-9%	-1%
SMILES	Pf growth 96h	NS1 function inh	Pf growth 48h	Sm TGR inh	AMA1 RON2 block
COc1ccc(C2CC(c3ccccc3)=NN2C(=S)Nc2ccccc2)cc1 (centres undefined)	?	.	?	0%	-26%
Brc1ccc2c(c1)CN1CCCC1=N2	?	2%	10µM*	11%	-1%
COC(=O)c1cc(NC(=O)CN2CCOCC2)cc(C(=O)OC)c1	0%	4%	?	-28%	-1%
CC(C)=CC(=O)O[C@@H]1Cc2cc3ccc(=O)oc3cc2OC1(C)C	1%	.	-2%	-2%	6%
COc1cc(NC(=O)N2CCC(CN3CCOCC3)CC2)cc(OC)c1OC	.	.	.	4%	.
Cc1ccc2[nH]c(C(=O)N/N=C/c3ccccc3O)c(C)c2c1	4.7µM*	1%	2.3µM*	-10%	43%
O=C(CN1CCC(NC(=O)c2ccccc2F)CC1)NCc1ccc(F)cc1	.	6%	13µM*	-3%	22%
CCc1ccccc1N1CC23C=CC(O2)C(C(=O)OCC(C)C)C3C1=O (centres undefined)	3.7µM*	-2%	.	3%	10%
CCOCCCNC(=O)C1CCN(C(=O)c2cc3sccc3n2C)CC1	.	.	.	3%	.
CCOC(=O)c1oc2ccccc2c1CSc1nnnn1-c1ccc(OC)cc1	12µM*	3%	5%	-1%	-1%
O=C(/C=C/c1ccccc1)N1CCN(c2ccc([N+](=O)[O-])c(N3CCOCC3)c2)CC1	10µM*	-35%	?	2%	-20%
CCOC(=O)C1CCCN(S(=O)(=O)c2cc(Br)cc3c2N(C(=O)C2CC2)CC3)C1 (centres undefined)	36%	-100%	3.3µM*	0%	0%
Cn1c(=O)c([N+](=O)[O-])c(NCC2CCCO2)c2ccccc21 (centres undefined)	88%	-2%	49%	14%	0%
O=C(Nc1ccc2c(c1)OCCO2)C1CCN(C(=O)c2ccc(Br)cc2)CC1	2.6µM*	-9%	-2%	-8%	-11%
CN1CCC(N2CCN(C3CN(Cc4cn(Cc5ccc(C(F)(F)F)cc5)nn4)S(=O)(=O)C3)CC2)CC1 (centres undefined)	.	.	.	.	-7%
O=C(O)c1c[nH]c2ccc(F)cc2c1=O	31%	.	20%	0%	3%
CCCC1CCCCN1 (centres undefined)	-2%	.	10%	.	.
O=C(NCC1CCCN(Cc2ccccc2F)C1)c1cccc(C(F)(F)F)c1 (centres undefined)	12µM*	3%	-5%	-3%	1%
CCOCCn1c(=NC(=O)CSCC(=O)Nc2cc(C)on2)sc2cc(OC)ccc21	5.2µM*	-16%	5.2µM*	-6%	-8%
COc1ccc(S(=O)(=O)Nc2cc3[nH]c(=O)oc3cc2C)cc1	8.3µM*	7%	17%	-11%	-3%
CCc1nc2ccccc2c(=O)n1/N=C/c1ccc(OC)cc1	.	.	.	.	-6%
